LDHA inh: inhibitors of human lactate dehydrogenase A; purified LDHA, NADH/diaphorase-resazurin fluorescence; stronger effect = lower value; 480,000 compounds, 0.15% hits; P00338; activity change, % (values are at about 110 or 230 µM); AID 1347041; in the data active = activity change below about -30%; inconclusive = mostly about -25% to -30%;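 also: plate controls were DMSO wells for no effect and wells without enzyme for full effect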
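Remaining NADH was detected by diaphorase (0.133 mg/mL) converting 37 µM resazurin to fluorescent resorufin, read at 0 and 20 minutes. The preceding 5-minute room-temperature reaction used 2 nM LDHA, 0.2 mM sodium pyruvate and 0.06 mM NADH at pH 7.4.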
mIDH1 inhibitor: human IDH1 R132H inhibition. O75874. IDH1-R132H enzyme, NADPH consumption, diaphorase/resazurin fluorescence. Potency, µM (doses to about 76.6 µM), without a hit: at the highest dose activity change, negative = inhibition, most hits filed as inhibitors. 390,000 compounds, 0.093% hits; also: potency is read from the fitted curve at half-maximal effect; % is scaled to controls: 0 for no effect and ±100 for the full control effect; nearly all actives have a fitted effect of over 65% in size
Target sequence (O75874 whole entry R132H, stated change not applied): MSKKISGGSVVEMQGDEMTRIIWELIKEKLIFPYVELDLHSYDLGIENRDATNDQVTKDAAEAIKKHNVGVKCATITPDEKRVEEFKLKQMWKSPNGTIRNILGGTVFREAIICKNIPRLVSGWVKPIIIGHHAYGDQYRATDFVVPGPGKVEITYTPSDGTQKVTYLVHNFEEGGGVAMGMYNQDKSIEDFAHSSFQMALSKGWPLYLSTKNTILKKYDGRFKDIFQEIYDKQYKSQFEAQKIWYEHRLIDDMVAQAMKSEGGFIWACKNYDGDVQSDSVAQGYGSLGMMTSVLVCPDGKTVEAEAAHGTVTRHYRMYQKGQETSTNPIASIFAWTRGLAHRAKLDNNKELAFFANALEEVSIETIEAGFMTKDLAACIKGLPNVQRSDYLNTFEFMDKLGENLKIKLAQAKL
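IDH1-R132H (0.5 ug/mL dispensed) in pH 7.5 Tris buffer was preincubated 30 min with compound, then given a substrate mix of 0.016 mM NADPH and 2 mM alpha-KG for 80 min at room temperature; remaining NADPH was read by diaphorase/resazurin fluorescence.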
PINK1 modulator: changes PINK1 expression; Potency, µM (top dose mostly 76.6 µM), for inactives: top-dose activation (PINK1 increase), usual class: activators; 410,000 compounds, 0.2% hits; AID 624263; PINK1 immunofluorescence, high-content cytometry, 24 h; active = well fitted activation curve with a large enough effect; inconclusive = small, poorly fitted or top-dose-only effect; cell line not stated here; also: potency is read from the fitted curve at half-maximal effect; % of control where 0% means no effect; nearly all actives have a fitted effect of over 65% in size
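PINK1 protein level read as immunofluorescence by microplate cytometer in a fixed, stained stable cell line after 24 h exposure to five compound concentrations, with CCCP as control.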
PTHR1 agonist: activates the human parathyroid hormone receptor PTHR1. Q03431. HEK293 GP2 PTHR1 cells, GloSensor cAMP luminescence, 1 h. Potency, µM (doses to about 115 µM), for the others: at the highest dose activation, most hits filed as activators. 410,000 compounds, 0.075% hits; also: potency is read from the fitted curve at half-maximal effect; nearly all actives have a fitted effect of over 55% in size
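HEK-293-derived GP2 cells expressing PTHR1 and a GloSensor cAMP reporter, 3,000/well, plated overnight, given luciferin plus IBMX (each 0.5 mM as added) for 1 h at 37 °C, then compound for 1 h at 37 °C. Luminescence was read after 15 min at room temperature.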
Vif-A3F inh: Vif-A3F binding inhibition; HeLa A3F-eYFP + Vif (tagged APOBEC3F with the HIV-1 protein that degrades it), YFP fluorescence increase; Potency, µM (titrated, usually from 46.1 µM), for the others: at the highest dose activity, negative = active; 390,000 compounds, 0.2% hits; AID 602313; also: potency is read from the fitted curve at half-maximal effect; % of control where 0% means no effect; nearly all actives have a fitted effect of over 65% in size
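Fluorescence increase (Ex 488/Em 500-530) after overnight compound treatment at 37 deg C flags inhibition of Vif-driven A3F-eYFP loss in stable HeLa A3F-eYFP/Vif cells seeded overnight beforehand.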
Vif-APOBEC3G blk: blocks the Vif interaction with human APOBEC3G; Q9HC16; HeLa A3G-eYFP + Vif (tagged APOBEC3G with the HIV-1 protein that degrades it), YFP fluorescence, overnight; Potency, µM (doses to about 46.1 µM), for inactives: top-dose activity, negative = active, actives largely listed as inhibitors; 410,000 compounds, 0.076% hits; AID 602310; also: potency is read from the fitted curve at half-maximal effect; % is scaled to controls: 0 for no effect and ±100 for the full control effect; nearly all actives have a fitted effect of over 60% in size
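HeLa cells stably expressing Vif and C-terminally eYFP-tagged A3G, seeded overnight at 37 deg C, then exposed to compound by pintool overnight at 37 deg C. Rise in yellow fluorescence (Ex 488/Em 500-530, Acumen) marks blocked Vif-driven A3G degradation.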
IDH1 autofl: autofluorescence interference, mutant IDH1 hit counter-screen; shares compounds with mIDH1 inhibitor; Resorufin detection reagent fluorescence interference, cell-free; inhibition of signal, % at 51.2 µM; 750 tested, under 10 active; AID 623980;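 also: 0% = wells with normal resorufin and full inhibition = wells lacking resorufin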
IDH1 WT: selectivity of mutant IDH1 inhibitors: human wild-type IDH1; shares compounds with mIDH1 inhibitor; WT IDH1 enzyme, NADPH diaphorase/resazurin fluorescence; Potency, µM (highest dose often 115 µM), without a hit: at the top dose activity change, negative = inhibition, most hits filed as inhibitors; 750 compounds, 9% hits; AID 623995;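 also: potency is read from the fitted curve at half-maximal effect; 0% = full WT IDH1 enzyme control and full inhibition = no enzyme wells; nearly all actives have a fitted effect of over 55% in size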
Target sequence (O75874 whole entry, looked up): as the sequence (O75874 whole entry R132H, stated change not applied) above, with H132R counted along it
IDH1 R132H conf: inhibits human mutant IDH1 enzyme in cherrypick confirmation; shares compounds with mIDH1 inhibitor; IDH1 R132H enzyme, NADPH diaphorase/resazurin fluorescence; Potency, µM (doses to about 76.6 µM), inactives show at the top dose activity change, negative = inhibition, actives largely listed as inhibitors; 750 compounds, 83% hits; also: potency is read from the fitted curve at half-maximal effect; nearly all actives have a fitted effect of over 50% in size
* marks the source's active call; other numbers are inactive results; i = inactive; ? = inconclusive; . = no result shown; [ ] = another dose, or the depositor's remark. Hits are enriched below; roughly 0.59% of the tested compounds scored in any of these assays. Unless noted, calls follow the shape of the dose curve; as a rule, active = well fitted curve in the direction sought with a large enough effect; inconclusive = small, poorly fitted or top-dose-only effect, or another doubt; inactive = no such curve, though single readings can be large; an effect the other way counts as inactive or inconclusive.

SMILES	LDHA inh	mIDH1 inhibitor	PINK1 modulator	PTHR1 agonist	Vif-A3F inh	Vif-APOBEC3G blk	IDH1 autofl	IDH1 WT	IDH1 R132H conf
O=c1cc(CSc2n[nH]c(-c3ccccc3)n2)nc2sc3c(n12)CCCC3	-4	.	.	.	.	.	.	.	.
CC(=O)OCC(=O)[C@@]12OC3(CCCC3)O[C@@H]1C[C@H]1[C@@H]3CCC4=CC(=O)C=C[C@]4(C)[C@@]3(F)[C@@H](O)C[C@@]12C	-7	14µM*	0%	i	4%	0%	4	-11%	7.1µM*
Cc1cc(OCC(=O)Nc2ccc(C(=O)OC(C)C)cc2)ccc1Cl	13	.	.	.	.	.	.	.	.
N#CC1=C(N)NC(SCC(=O)Nc2ccc(Br)cc2)=C(C#N)C12CCCCC2	-1	?	?	-9%[57.5 µM]	-6%	-1%	1	7%	22µM*
CCCc1cc(=O)[nH]c(SCc2nnc(-c3ccc(OC)cc3)o2)n1	-6	.	.	.	.	.	.	.	.
COC(=O)c1cc(NCc2ccc(Cl)c(Cl)c2)ccc1N1CCOCC1	1	.	.	.	.	.	.	.	.
N#Cc1c(-c2ccc(-c3ccc(-c4no[n+]([O-])c4C#N)cc3)cc2)no[n+]1[O-]	-2	.	.	.	.	.	.	.	.
CC(/C=C1\SC(=S)N(c2ccc(C(=O)O)cc2)C1=O)=C\c1ccccc1	-7	23µM*	0%	-31%	-6%	0%	-4	45µM*	50µM*
O=C(CN1C(=O)COc2ccc(S(=O)(=O)N3CCCCCC3)cc21)Nc1cccc(Cl)c1	-14	?	0%	-79%	4%	2%	-1	5%	?
CCN1CCc2c(sc(NC(=O)c3ccc(S(=O)(=O)N4CCCC4)cc3)c2C(=O)NC)C1	-2	8%	0%	i	?	-21%	.	.	.
CSc1nsc(/C=C/Nc2ccc(C)c(C)c2)c1C#N	4	2%	3%	-7%	?	-31%	.	.	.
O=C(COC(=O)c1ccc(F)c([N+](=O)[O-])c1)NC(=O)NCc1ccccc1	-7	46µM*	-2%	i	-8%	-23%	-8	-14%	28µM*
CCc1nnc(SCC(=O)N2CCc3ccccc32)n1CC	-4	16%	0%	i	5%	-1%	.	.	.
CCC(C)NC(=O)C(=O)N1CCN(c2nc(C)c3c(c2C#N)CCCC3)CC1 (stereo not drawn)	3	.	.	.	.	.	.	.	.
CC(NC(=O)CC12CC3CC(CC(C3)C1)C2)c1ccncc1 (stereo not drawn)	-4	.	.	.	.	.	.	.	.
